Assay [1] is described as follows: compound effects on lung adenocarcinoma cell viability – A549, calcein-AM fluorescence, 48 h, basal, profiling panel (AID 1162). As to conditions: higher = more signal.
The nature of assay [2]: compound effects on differentiated 3T3-L1 adipocyte viability – cell-based, 3T3-L1 adipocytes, calcein-AM fluorescence, 48 h, basal, profiling panel (AID 1163). As to conditions: 3T3-L1 adipocytes viability, higher = more signal.
Assay [3] can be described thus: compound effects on hepatocellular carcinoma cell viability – HepG2, calcein-AM fluorescence, 48 h, basal, profiling panel (AID 1164). As to conditions: higher = more signal.
Assay [4] can be described thus: compound effects on multiple myeloma cell viability – MM1S, calcein-AM fluorescence, 48 h, basal, profiling panel (AID 1165). As to conditions: higher = more signal.
Assay [5] can be described thus: calcein-AM signal in unstimulated myeloma cells – cell-based, calcein-AM fluorescence, 48 h, PK04 Diversity Set, profiling panel (AID 1166).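 Further: cells grown under basal conditions without added stimulus.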 As to conditions: RPMI8226 myeloma viability, higher = more signal.
Assay [6] can be described thus: JC-1 mitochondrial signal, unstimulated HepG2 cells – cell-based, JC-1 fluorescence, 24 h, 100 nL compound, profiling panel (AID 1167). As to conditions: HepG2 mitochondrial potential, higher = more signal.
Assay [7] in a line: JC-1 mitochondrial signal, unstimulated adipocytes – cell-based, JC-1 fluorescence, 3T3-L1 adipocytes, 24 h, 100 nL compound, profiling panel (AID 1168). As to conditions: JC-1 mitochondrial fluorescence, higher = more signal, called active from +8 up or from −8 down.
The nature of assay [8]: JC-1 mitochondrial signal, unstimulated myeloma cells – cell-based, JC-1 fluorescence, RPMI8226, 24 h, 100 nL compound, profiling panel (AID 1169). As to conditions: JC-1 mitochondrial potential fluorescence, higher = more signal.
Assay [9] is described as follows: JC-1 mitochondrial signal, unstimulated MM1S myeloma – cell-based, JC-1 fluorescence, 24 h, 100 nL compound, profiling panel (AID 1170). As to conditions: MM1S mitochondrial potential, higher = more signal.
A short description of assay [10]: resazurin metabolic signal in A549 cells – cell-based, resazurin fluorescence, 24 h, PK04 Diversity Set, profiling panel (AID 1171). As to conditions: A549 viability, higher = more signal, called active from +8 up or from −8 down. (In general: Resazurin is reduced to fluorescent resorufin, in cell work by metabolically active cells.)

Calls of active or inactive are those of the source.
Further: test concentration not given here.

As for `COC(=O)[C@@]1(Cc2ccc(OC)cc2)[C@H]2c3cc(C(=O)N4CCCC4)n(Cc4ccc(C)o4)c3C[C@H]2CN1C(=O)c1ccccc1`, the z-score in assay [1] is -3.86; in assay [2], -3.17; in [3], -5.75; in [4], -3.31; in assay [5] it was -4.69; in assay [6], -4.45. For the same compound, the z-score in [7] was 3.65 (inactive); in [8], -0.815; in assay [9] it was -2.9; in [10], -7.08 (inactive).

Consider `COc1ccc(CCNC(=O)[C@@H]2c3ccccc3C(=O)N(Cc3ccccc3)[C@H]2c2ccc(CO)cc2)cc1`, for which the z-score in assay [1] is 2.96; in [2], 1.29; in assay [3], 2.44; in assay [4], -0.913; in assay [5], 1.02; in assay [6], 2.56. Further, the z-score in [7] is 1.26 (inactive); in assay [8], -0.192; in assay [9], -0.502; in assay [10] it was 0.577 (inactive).

Take `CN(C)CCCC[C@@H]1NC(=O)[C@H]2C[C@@H](C(=O)NCCCCCCNC(=O)CS)[C@@H](c3ccc(O)cc3)N2C1=O`: the z-score in [1] was -0.877; in assay [2], 0.0215; in assay [3], -1.35; in assay [4] it was -0.245; in [5], -1.02; in assay [6], -1.45. In addition, the z-score in assay [7] was -0.715 (inactive); in assay [8] it was 0.683; in [9], 0.441; in assay [10], -0.415 (inactive).

Regarding `O=C1O[C@@H](c2ccccc2)[C@@H](c2ccccc2)N2[C@@H](c3ccc(O)cc3)[C@]3(C(=O)Nc4ccc(C#CC5(O)CCCCCC5)cc43)[C@@H](C(=O)N3CCN(c4ncccn4)CC3)[C@H]12`, the z-score in assay [1] is -0.415; in [2], 0.292; in assay [3], -0.458; in assay [4] it was -0.0835; in [5], -0.813; in assay [6], -0.512. Also, the z-score in assay [7] was -0.68 (inactive); in assay [8] it was -1.05; in assay [9], -0.203; in assay [10], 0.533 (inactive).

In the case of `CCOC(=O)C[C@H]1[C@H](OC(=O)c2ccc(C(=O)c3ccccc3)cc2)[C@@H](NC(=O)C2CCCCC2)c2cc(OCCCO)ccc2N1C(=O)Cc1ccc(OC)cc1`, the z-score in assay [1] was 0.273; in assay [2] it was 0.628; in [3], 0.918; in [4], -0.4; in [5] it was -0.631; in assay [6], 1.06. The z-score in assay [7] is -0.76 (inactive); in assay [8], 0.368; in assay [9], -0.812; in assay [10] it was -0.0859 (inactive).

As to `Cc1ccc(F)cc1S(=O)(=O)N[C@@H]1CCN(C(=O)c2ccc(OC(C)C)cc2)C1`, the z-score was 0.0926 in assay [1]; -1.39 in assay [2]; -0.471 in assay [3]; 0.0842 in assay [4]; -0.705 in [5]; -0.14 in assay [6]. For the same compound, the z-score in [7] was -0.0993 (inactive); in [8], -0.276; in assay [9], -0.497; in [10] it was -0.216 (inactive).

As to `COC(=O)[C@]1(Cc2ccccc2CN=[N+]=[N-])N=C(c2ccc(OCCCO)cc2)O[C@@H]1c1ccccc1CN=[N+]=[N-]`, the z-score is -3.46 in [1]; 0.766 in assay [2]; -4.79 in assay [3]; -3.67 in assay [4]; -4.08 in assay [5]; 0.344 in [6]. Further, the z-score in assay [7] is 0.24 (inactive); in assay [8], -1.07; in assay [9], -2.47; in [10] it was -3.05 (inactive).

For the compound `CCCNC(=O)[C@@]1(Sc2ccc(C)cc2)CC(=O)N(Cc2ccccc2)[C@@H]1c1ccc(CO)cc1I`, the z-score was -0.422 in [1]; -0.525 in assay [2]; 0.0653 in [3]; -2.18 in [4]; -2.52 in [5]; -0.901 in assay [6]. The z-score is -0.686 (inactive) in [7], -0.935 in assay [8], -1.89 in [9] and 0.198 (inactive) in assay [10].

Consider `COC(=O)c1ccc(OC)c(/C=C\CC(CCc2ccccc2)OC(C)=O)c1` (stereo not given), for which the z-score in assay [1] was -0.349; in [2], -0.191; in assay [3], -0.349; in [4], -1.35; in [5], 0.346; in assay [6] it was -1.3. For the same compound, the z-score in assay [7] is -0.459 (inactive); in assay [8] it was -0.48; in assay [9] it was 0.893; in assay [10] it was 0.671 (inactive).

With `CC(C)CCC[C@@H](C)[C@H]1CC[C@@]2(C)C3=C(CC[C@]12C)[C@@]1(C)CC[C@H](OC(=O)c2ccc(N)cc2)C(C)(C)C1CC3` (stereo not given in full), the z-score was 1.22 in assay [1]; 0.187 in [2]; 1.06 in assay [3]; -0.169 in [4]; 0.814 in [5]; 0.703 in assay [6]. Also, the z-score in [7] was 0.335 (inactive); in assay [8] it was -0.064; in assay [9] it was -0.0494; in [10], -0.16 (inactive).

For `CN(C)CCCN1C(=O)[C@@]2(Cc3ccccc31)c1ccccc1C(=O)N(Cc1ccccc1)[C@H]2c1ccc(CO)cc1`, the z-score in assay [1] is 0.483; in assay [2] it was 1.16; in assay [3], 0.128; in assay [4] it was 0.38; in assay [5] it was -2.79; in assay [6] it was 0.343. For the same compound, the z-score was -0.407 (inactive) in assay [7], -0.484 in assay [8], -1.28 in [9] and 0.726 (inactive) in [10].

`COc1ccc(C(=O)Nc2ccc3c(c2)[C@]2(O[C@@H](CCO)[C@H]([Si](C)(C)c4ccc(OC)cc4)[C@H]2C)C(=O)N3Cc2ccccc2)cc1`: the z-score is -1.34 in assay [1]; 1.39 in assay [2]; -2.56 in assay [3]; -2.64 in assay [4]; -2.99 in assay [5]; 0.00933 in assay [6]. Also, the z-score in assay [7] was -0.0069 (inactive); in assay [8], -0.965; in assay [9], -0.497; in assay [10] it was -2.42 (inactive).

As to `O=C1O[C@H](c2ccccc2)[C@H](c2ccccc2)N2[C@H]1[C@@H](C(=O)N1CCN(c3ncccn3)CC1)[C@]1(C(=O)Nc3ccc(C#CCCO)cc31)[C@H]2c1ccccc1OCCO`, the z-score in assay [1] is 1.09; in assay [2] it was 0.569; in assay [3] it was 0.313; in [4] it was -0.445; in assay [5], -2.95; in assay [6], 0.308. The z-score is 0.488 (inactive) in assay [7], -0.794 in assay [8], -0.0117 in assay [9] and 1.92 (inactive) in [10].

Turning to `COC(=O)c1ccc(OC)c(/C=C\CC(CCc2ccccc2)OC(=O)c2ccncc2)c1` (stereo not given), the z-score in assay [1] was -0.568; in assay [2], 0.115; in assay [3] it was -0.457; in assay [4], -2.19; in assay [5] it was -2.2; in assay [6], -1.28. The z-score in assay [7] is -1.32 (inactive); in assay [8], -0.745; in [9], 0.256; in assay [10] it was 2.06 (inactive).

With `C=C[C@@H](O)[C@H]1CC(c2ccccc2)=NO1`, the z-score in assay [1] is 0.721; in [2], -3.92; in assay [3] it was -0.34; in assay [4], 0.626; in [5] it was 0.353; in assay [6], 0.0313. Moreover, the z-score is -0.809 (inactive) in [7], 0.434 in assay [8], -0.819 in assay [9] and 0.558 (inactive) in [10].

(Values after PubChem BioAssay.)
